# From the supplement of paper PMC10338343
# ± gives the standard deviation.
# How the values were obtained:
# [1] = system: MILI (PIWIL2) piRISC loaded with L1MC piRNA (26 nt); assay: pre-steady-state target cleavage rate (min^-1); guide: L1MC piRNA 5'p-UAACUAAAUACUAUGCAAGCUGUAGG; higher = faster piRNA-guided slicing of the target
# Method in brief: (§1)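 With or without 500 nM GTSF1 partner protein, 1 nM active affinity-purified piRISC carrying one synthetic guide was mixed with 0.1 nM transcribed, DNA-blocked target RNA library in HEPES–potassium acetate buffer at 33 °C for 0–8 or 0–960 min. Uncleaved targets were sequenced and normalised to depth and to weakly complementary targets, three trials were pooled, and k3 was capped at 0.0001 min^-1. The pre-steady-state cleavage rate came from a burst-and-steady-state fit.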
# [2] = system: EfPiwi piRISC loaded with L1MC piRNA (26 nt); assay: pre-steady-state target cleavage rate (min^-1); auxiliary factor: 500 nM Ephydatia muelleri Gtsf1; guide: L1MC piRNA 5'p-UAACUAAAUACUAUGCAAGCUGUAGG; MIWI and MILI are mouse PIWI proteins and EfPiwi is from a freshwater sponge; tags in brackets are library labels; higher = faster piRNA-guided slicing of the target
# Method in brief: as §1
# [3] = auxiliary factor: 500 nM mouse GTSF1
# [4] = auxiliary factor: none (no GTSF1)
Sequence,"pre-steady-state target cleavage rate [1, 3]","pre-steady-state target cleavage rate [1, 4]",pre-steady-state target cleavage rate [2]
UCCUGCUACAGCUUGCAUCGUAUUUAGUUA,0.168 ± 0.022,0.006 ± 0.0019,0.0091 ± 0.0022
UCCUGCUACAGCUUGCAUAGUAUUUAGUUA [g2:g25:cont:t1A],0.282 ± 0.019,0.0105 ± 0.003,0.0357 ± 0.011
UCCUGGAUGAGCUUGCAUAGUAUCUAGUUA,0.131 ± 0.019,0.00451 ± 0.0026,0.00844 ± 0.003
UCCUGGAACAGGAAGCAUAGUAUUUAGUUA,0.199 ± 0.016,0.00491 ± 0.0024,0.00471 ± 0.002
UCCUGCUACAGCUUGCAUAGUAUUUUAGUUA,0.283 ± 0.023,0.0106 ± 0.0025,0.00822 ± 0.0026
UCCUGGAUGACCAUGCAUAGUAUUUAGUUA,0.0729 ± 0.022,0.00375 ± 0.0034,0.00488 ± 0.0028
UCCUGCAACAGCAUGCAUAGUAUUUAGUUA,0.329 ± 0.023,0.00926 ± 0.0035,0.0232 ± 0.0055
UCCUCCAACAGCUAGCAUAGUAUUUAGUUA,0.25 ± 0.017,0.00537 ± 0.0023,0.00798 ± 0.0027
UCCUGGUAGCAGCUUGCAUAGUAUUUAGUUA,0.286 ± 0.019,0.0162 ± 0.0048,0.0746 ± 0.02
UCCUGGUACAGCUUCGCAUAGUAUUUAGUUA,0.274 ± 0.021,0.0125 ± 0.0035,0.038 ± 0.0086
UCCUGGAUGAGCUCUGCAUAGUAUUUAGUUA,0.171 ± 0.01,0.0111 ± 0.0033,0.00721 ± 0.0028
UCCUGGAUGAGGCUUGCAUAGUAUUUAGUUA,0.186 ± 0.018,0.0125 ± 0.0036,0.0185 ± 0.0065
UCCUCCAUCAGCUUGCAUAGUAUUUAGUUA,0.248 ± 0.018,0.00673 ± 0.002,0.0155 ± 0.005
UCCUGCUACGAGCUUGCAUAGUAUUUAGUUA,0.217 ± 0.026,0.00594 ± 0.0032,0.00866 ± 0.0022
UCCUGCUACAGCUUGGAUAGUUUUUAGUUA,0.0668 ± 0.012,0.00289 ± 0.0027,0.0172 ± 0.0039
UCCUGCUACACGAUGCAUAGUAUUUAGUAA,0.257 ± 0.032,0.00703 ± 0.0026,0.00352 ± 0.0024
UCCUGGAACAGGAUGCAUAGUAUUUAGUUA,0.285 ± 0.016,0.0116 ± 0.0027,0.00753 ± 0.0018
UCCUCCUACAGGUUGCAUAGUUUUUAGUUA,0.0349 ± 0.0064,0.00478 ± 0.0018,0.00915 ± 0.0022
UCCUCCUACAGCUUGCAUAGUAUUUAGUA,0.177 ± 0.021,0.00474 ± 0.0025,0.00701 ± 0.0026
UCCUGGUACAGGUUGCAUUGUAUUUAGUUA,0.175 ± 0.023,0.0117 ± 0.0031,0.0047 ± 0.0018
UCCUGGAUGUCGAUGCAUAGUAUUUAGUAA,0.108 ± 0.015,0.00268 ± 0.0024,0.00329 ± 0.0032
UCCUGGAUCAGGUUGCAUACUAUUUAGUUA,0.0436 ± 0.0082,0.00331 ± 0.0025,0.00262 ± 0.0019
UCCUGGAUGAGCUUGCAUAGUAUGUUAGUUA,0.157 ± 0.021,0.0093 ± 0.0029,0.00879 ± 0.0036
UCCUGCUACAGCUUGCAAGUAUUUAGUUA,0.138 ± 0.017,0.00374 ± 0.0027,0.00614 ± 0.0027
UCCUGGAUGAGCUUGCCUAGUAUUUAGUUA,0.194 ± 0.014,0.00475 ± 0.0027,0.00623 ± 0.0037
UCCUCCUACAGCUUGCAUAGUAAUUUGUUA,0.111 ± 0.021,0.00269 ± 0.0026,0.00652 ± 0.0028

Sequence,"pre-steady-state target cleavage rate [1, 3]","pre-steady-state target cleavage rate [1, 4]",pre-steady-state target cleavage rate [2]
UCCUGGUACAGCUUUGCAUAGUAUUUAGUUA,0.185 ± 0.018,0.0164 ± 0.0048,0.00974 ± 0.0035
UCCUGGAACAGCUUGCAUAGUACUUAGUUA,0.243 ± 0.018,0.0101 ± 0.0024,0.0218 ± 0.0069
UCCUGGAACAGCUAGCAUAGUAUUAAGUUA,0.192 ± 0.015,0.00356 ± 0.0025,0.0146 ± 0.0061
UCCUCCUACUGCUUGCAUAGAAUUUAGUUA,0.0415 ± 0.0062,0.00232 ± 0.002,0.00761 ± 0.0021
UCCUGCUCACAGCUUGCAUAGUAUUUAGUUA,0.351 ± 0.019,0.0111 ± 0.0037,0.072 ± 0.016
UCCUGCUAGAGCUUGCAAAGUAUUUAGUUA,0.112 ± 0.012,0.00382 ± 0.0021,0.00607 ± 0.0018
UCCUCCUACUGCUUGCAUUGUAUUUAGUUA,0.212 ± 0.013,0.00808 ± 0.0019,0.0605 ± 0.016
UCCUCUCUACAGCUUGCAUAGUAUUUAGUUA,0.28 ± 0.022,0.00895 ± 0.0022,0.0164 ± 0.006
UCCUCCUACAGCUUGCAUAGUAUAAAGUUA,0.137 ± 0.023,0.00301 ± 0.0023,0.00527 ± 0.0031
UCCUGGUACAGCUUGCAUAGUAGUUUAGUUA,0.217 ± 0.028,0.00833 ± 0.003,0.0074 ± 0.0029
UCCUGGAUGAGCUUACAUAGUAUUUAGUUA,0.153 ± 0.019,0.00591 ± 0.0023,0.00581 ± 0.0024
UCCUGCUACAGCUUUGCAUAGUAUUUAGUUA,0.263 ± 0.02,0.00559 ± 0.0027,0.0161 ± 0.0053
UCCUGGAACAGGUUGCAUACUAUUUAGUUA,0.0491 ± 0.0087,0.00363 ± 0.002,0.00367 ± 0.0017
UCCUGGAUCACGUUGCAUAGUAUUUAGUUA,0.206 ± 0.019,0.00683 ± 0.0026,0.0686 ± 0.017
UCCUGGUACAGCUUGGUUAGUAUUUAGUUA,0.192 ± 0.023,0.0135 ± 0.0038,0.00478 ± 0.0032
UCCUGCUUCAGCUUGGAUAGUAUUUAGUUA,0.268 ± 0.015,0.0068 ± 0.002,0.0331 ± 0.007
UCCUGCUACAGCUUCGAUAGUAUUUAGUAA,0.199 ± 0.03,0.00274 ± 0.0022,0.00315 ± 0.0026
UCCUCCAACAGGUUGCAUAGUAUUUAGUUA,0.28 ± 0.011,0.00862 ± 0.0019,0.0491 ± 0.011
UCCUGGAUCAUCUUGCAUAGUAUUUAGUUA,0.241 ± 0.014,0.00614 ± 0.002,0.101 ± 0.023
UCCUGCUACAGCAUGCAUAGUAAUUAGUUA,0.225 ± 0.022,0.00692 ± 0.0027,0.007 ± 0.0024
UCCUGCUAAGCUUGCAUAGUAUUUAGUUA,0.182 ± 0.018,0.00403 ± 0.0019,0.00771 ± 0.0024
UCCUGGAUGUCGAUGCAUAGUAUUUAAGUUA,0.145 ± 0.019,0.00656 ± 0.0024,0.00522 ± 0.0045
UCCUGGAUCAGCUUGCAUAGUAAUUAGUAA,0.0974 ± 0.021,0.00485 ± 0.0021,0.00487 ± 0.0027
UCCUGGAUCAGUCUUGCAUAGUAUUUAGUUA,0.212 ± 0.016,0.0108 ± 0.0023,0.0152 ± 0.0042
UCCUGCUAGCAGCUUGCAUAGUAUUUAGUUA,0.259 ± 0.014,0.00955 ± 0.0024,0.0598 ± 0.016
